PubChem BioAssay AID1347075 (National Center for Advancing Translational Sciences (NCATS), 2019)
About 5,500 (1.4%) of roughly 400,000 compounds were called active. Roughly 9% stayed inconclusive and do not appear here. For the sample, actives were picked, then their nearest neighbours and some compounds at random. Values without a mark were called inactive. Calls follow the shape of the dose curve; as a rule, active = well fitted cell-killing curve with a large enough effect; inconclusive = small, poorly fitted or top-dose-only effect, or effect the other way; inactive = flat fitted curve, though single readings scatter.

Assay: qHTS assay for MDR1-selective chemotherapeutics: Primary screen using the parental adenocarcinoma cell KB-3-1; also: nearly all actives have a fitted effect of over 60% in size
Conditions: KB-3-1 viability, CellTiter-Glo ATP luminescence, 72 h; series mostly up to 46.1 µM; activity change, negative = cytotoxic: at the top concentration
Outline: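 Cytotoxicity measured as CellTiter-Glo luminescence after 72 h at 37 C. Compound titrations were pinned onto drug-naive KB-3-1 parental adenocarcinoma cells grown in DMEM with 10% FBS, and normalized data fitted to concentration-response curves.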
% is scaled to controls: 0 for no effect and ±100 for the full control effect; potency is read from the fitted curve at half-maximal effect.

| SMILES | activity change, negative = cytotoxic | Potency |
| --- | --- | --- |
| CCCCC(CCCC)c1ccc(C=Nc2ccc(/C=C/c3ccnc4ccccc34)cc2)cc1 | 0% |  |
| Cc1ccc(S(=O)(=O)N(CC(=O)Nc2cccc([N+](=O)[O-])c2)Cc2ccc(Cl)cc2)cc1 | -5% |  |
| O=c1cc(-c2ccccc2)[nH]c2cc(F)ccc12 |  | 1.64 µM (active) |
| O=S(=O)(Nc1ccc2nc(-c3cccc(Cl)c3)oc2c1)c1ccccc1 | 0.847% |  |
| CCC(C)N(c1ccc(/C=C/c2ccnc3ccccc23)cc1)C(C)CC (stereo not drawn) | 0% |  |
| CCOc1ccccc1NC(=O)CN1CCCN(Cc2cccc(Cl)c2)S1(=O)=O | 4.79% |  |
| COc1ccc(S(=O)(=O)Nc2ccc3oc(C)c(C(C)=O)c3c2)cc1 |  | 3.26 µM (active) |
| COc1cc(Cl)c(C)cc1Nc1nnc(-n2nc(C)cc2C)c2ccccc12 | 3.44% |  |
| O=C(CSc1oc(-c2ccccc2)nc1S(=O)(=O)c1ccc(Br)cc1)NC1CCCCC1 | 4.96% |  |
| Cc1ccc(C(CC(=O)O)Nc2nc(N3CCCCC3)nc(N3CCCCC3)n2)cc1 (stereo not drawn) | -2.2% |  |
| O=c1oc2ccccc2cc1-c1cn(-c2ccccc2)c(=S)[nH]1 |  | 3.66 µM (active) |
| CNC(=O)c1ccc(-c2nc(CN3CCc4ccccc43)c(C)o2)cc1 | -9.03% |  |
| COc1ccc(CCNC(=O)COC(=O)c2cc(=O)c3ccccc3o2)cc1 | -1.64% |  |
| COc1ccccc1NC(=O)c1sc2nc(C)c(C(=O)Nc3ccc(Cl)cc3)c(-c3ccc(Br)cc3)c2c1N | 9.2% |  |
| O=C(CCS(=O)(=O)c1cc(Br)cc2c1N(C(=O)C1CC1)CC2)Nc1ccc(C(F)(F)F)cc1 | 4.76% |  |
| O=C(COc1ccccc1C(=O)Nc1ccccc1)Nc1cccc(F)c1 | 1.45% |  |
| COc1cc2c(=O)c(S(=O)(=O)c3ccc(C(C)C)cc3)cn(Cc3ccccc3C)c2cc1OC | 9.54% |  |
| Oc1c(C(c2ccc(F)cc2)N2CCN(Cc3ccccc3)CC2)sc2nc(-c3ccco3)nn12 (stereo not drawn) | 7.25% |  |
| CCOC(=O)C(=Cc1ccccc1)C(=O)c1ccccc1 |  | 20.6 µM (active) |
| N#CC(C#N)=CN=c1ccn(Cc2ccc(Cl)cc2Cl)cc1 |  | 16.4 µM (active) |
| CC1=C(C(=O)OCC2CCCCC2)C(c2c(F)cccc2Cl)CC(=O)N1 (stereo not drawn) | 12.9% |  |
| Cc1cccc(NC(=S)NCc2ccc3[nH]c4c(c3c2)CCCC4)c1 |  | 16.4 µM (active) |
| CCOC(=O)c1ccc(NC(=O)CCn2cnnn2)cc1 | 8.4% |  |
| COc1ccccc1NC(=O)c1cc(S(=O)(=O)NCCc2ccccc2)ccc1F | 1.79% |  |

| SMILES | activity change, negative = cytotoxic | Potency |
| --- | --- | --- |
| CC(C)c1cc(C(=O)N/N=C/C(Br)=C/c2ccccc2)n[nH]1 |  | 10.3 µM (active) |
| Cc1cc(C(=O)CSc2nc(N)cc(=O)[nH]2)c(C)n1-c1cccc(F)c1 |  | 5.8 µM (active) |
| Cc1ccccc1-c1cc(C(=O)NCC2CC2)n(CC2CC(c3cccnc3)=NO2)n1 (stereo not drawn) | -0.87% |  |
| CCOC(=O)c1cc2occc2n1CC(=O)NC1CCC(C)CC1 (stereo not drawn) | 1.34% |  |
| O=C(CN1C(=O)S/C(=C\c2ccccc2Cl)C1=O)NC1C=CS(=O)(=O)C1 (stereo not drawn) | 0% |  |
| COc1ccc(NC(=O)CSc2nc3ccccc3[nH]2)cc1 | 4.45% |  |
| CS(=O)(=O)Nc1ccc(C(=O)N2CCCC2)cc1 | -5.39% |  |
| CCOC(=O)c1cc(-c2sc(NC(=O)c3ccccc3)nc2C)n(CCO)n1 | -1.47% |  |
| COc1ccc(NC(=O)CCCN2C(=O)CCn3nc(-c4cn(C)c5ccccc45)cc32)cc1OC | 11.5% |  |
| Cc1cccc(NS(=O)(=O)c2ccc(-c3cnc(C4CC4)o3)cc2)c1 |  | 1.46 µM (active) |
| CCc1ccccc1N1CN(Cc2ccco2)CNC1=S | 2.61% |  |
| COc1ccc(NC(=O)COC(=O)C2COc3ccccc3O2)cc1 (stereo not drawn) | 2.9% |  |
| COC(=O)COc1cccc2c(=O)n(CC(=O)NCc3ccccc3)ccc12 |  | 6.51 µM (active) |
| O=C(O)c1ccc(CSc2nc3cccnc3n2Cc2cccc(F)c2)cc1 | 5.86% |  |
| CCN(CC)C(=O)CSc1nnc(CNc2ccc(F)cc2)n1Cc1ccco1 | -10.8% |  |
| Cc1cccc(C(=O)Nc2ccc(-c3nc4ccccc4s3)c(C)c2)c1 | 1.57% |  |
| Cc1ccc(N2CCN(C(=S)Nc3cc(C)ccn3)CC2)cc1 | 31.7% |  |
| Cc1cccc(NC(=O)CSc2nc3c([nH]c4ccccc43)c(=O)n2-c2cc(C)cc(C)c2)c1 | 9.13% |  |
| O=C(CSc1nnc(CNC(=O)c2ccccc2)n1-c1ccc(F)cc1)Nc1ccccc1F | 0.161% |  |
| C/C(CC(=O)NCc1ccc(Cl)cc1)=N\NC(=O)COc1ccc(C)cc1Br |  | 5.17 µM (active) |
| Cc1ccc2nc(COc3cccc(NC(=O)c4cccc(Cl)c4)c3)cc(=O)n2c1 | 2.14% |  |
| COc1ccc(CNC(=O)c2cc3cccc(OC)c3oc2=O)cc1 | 3.72% |  |
| O=C(CSc1nc2c(c(=O)[nH]1)CN(Cc1ccc3c(c1)OCO3)CC2)Nc1cc(F)ccc1F | 1.29% |  |
| COc1ccccc1C(c1nnnn1C(C)(C)C)N1CCN(Cc2ccccc2)CC1 (stereo not drawn) | -8.17% |  |
